{
  "source": "PubChem BioAssay AID493185",
  "about": "(National Center for Advancing Translational Sciences (NCATS), 2011)",
  "note": "Unmarked numbers belong to inactive results. The source made the active and inactive calls. Calls come from the whole dose curve; as a rule, active = well fitted activation curve with a large enough effect; inconclusive = small, poorly fitted or top-dose-only effect; inactive = no such curve, though single readings can be large or run the other way. Potency is the fitted concentration of half-maximal effect.",
  "data": [
    {"assay": "Counterscreen for Identifying a Potential Treatment of Ataxia-Telangiectasia: Hit Validation; for activation: 0% is about no effect", "details": "cell-free AlphaLISA/AlphaScreen artifact counterscreen, PBS only, no cells; series mostly up to 76.9 µM; activation: at the top concentration", "summary_of_the_method": "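Without cells, compounds at up to 76.7 uM final were combined with premixed anti-pKAP1/anti-KAP1 AlphaLISA bead reagents, protease inhibitors and lysis buffer; signal read after 6 hr at 25C to flag assay-platform artifacts.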", "units": {"activation": "%"}, "values": [
      {"smiles": "O=C(O)c1ccc(-c2nc3ccccc3s2)o1", "activation": -3.01},
      {"smiles": "Cc1oc2c(c(C)cc3oc(=O)c(CC(=O)NCC(=O)NCC(=O)O)c(C)c32)c1C", "activation": -5.38},
      {"smiles": "CCOC(=O)c1c(CSc2ccsc2)n(C)c2cc(Br)c(O)c(CN(C)C)c12", "activation": -23.8},
      {"smiles": "CN(C)C(=O)CN(C)S(=O)(=O)c1ccc(Cl)cc1", "activation": 9.02},
      {"smiles": "O=C(C(c1ccccc1)c1ccccc1)N1CC[C@@]2(O)CCCC[C@H]2C1", "activation": -23.1},
      {"smiles": "C/C(CCC1CC(C)OC1=O)=N\\NC(N)=S", "note": "(stereo not given)", "activation": -7.52},
      {"smiles": "CCCc1nn(C)c(C(=O)Nc2ccc(C(C)(C)C)cc2)c1Cl", "activation": 7.69},
      {"smiles": "CCOc1ccccc1CNC(=O)Cn1c(=O)oc2ccccc21", "activation": -17.7},
      {"smiles": "C=C1CCC[C@]2(C)C[C@H]3OC(=O)C(CN4CCCCC4CO)[C@H]3CC12", "note": "(stereo not given in full)", "activation": -2.46},
      {"smiles": "NC(=O)C1CCN(Cc2nc3cc(C(F)(F)F)ccc3c(=O)[nH]2)CC1", "activation": 0},
      {"smiles": "CC1=C/C(=C\\C=C(C#N)C#N)N(C)c2ccccc21", "activation": 36.9},
      {"smiles": "CC(CCc1ccccc1)NC(=O)COC(=O)c1ccc(F)cc1", "note": "(stereo not given)", "activation": 2.46},
      {"smiles": "CC(C)c1ccc(C(C(=O)NC2CCCCC2)N(C(=O)c2ccccn2)c2cccnc2)cc1", "note": "(stereo not given)", "activation": -8.2},
      {"smiles": "COc1ccc(-c2nn(C)c(=O)[nH]2)cc1", "activation": 6.56},
      {"smiles": "C=CCSc1nc2ccccc2n1C(=O)/C=C/c1cc(OC)c(OC)c(OC)c1", "activation": 2.26},
      {"smiles": "CC(C)CC(=O)Nc1c2c(nn1-c1cccc(Cl)c1)CS(=O)C2", "note": "(stereo not given)", "activation": -5.74},
      {"smiles": "Cc1oc2ccc(OCc3ccc(Br)cc3)cc2c1C(=O)O", "activation": 1.5},
      {"smiles": "COc1cccc(CNC(=O)C(CC(C)C)NC(=O)c2ccccc2C)c1", "note": "(stereo not given)", "activation": 0},
      {"smiles": "COc1ccc(N(C)S(=O)(=O)c2cccc(C(=O)OCC(=O)NCc3ccccc3OC)c2)cc1", "activation": -12.8},
      {"smiles": "C=CS(=O)(=O)c1sc(Cl)c(N2CCOCC2)c1[N+](=O)[O-]", "activation": -5.74},
      {"smiles": "Cc1cccc(NC(=O)/C(C#N)=C/c2ccc(F)cc2)n1", "activation": -13.1},
      {"smiles": "CCn1c2ccccc2c2c3ncc4cccn4c3ccc21", "Potency": "41.2 µM (active)"},
      {"smiles": "CCn1c(=NC(=O)CN2C(=O)CCC2=O)sc2c(OC)ccc(OC)c21", "activation": -5.74},
      {"smiles": "CC(=O)Nc1ccc(NC(=O)CSc2nnnn2-c2ccc(F)cc2)cc1", "activation": 2.26},
      {"smiles": "O=C(NC12CC3CC(CC(C3)C1)C2)c1cccc(OC(F)F)c1", "activation": 4.1},
      {"smiles": "CCC(=O)c1ccc2c(c1)OCCO2", "activation": -15.8},
      {"smiles": "O=C(O)c1ccc(C2Nc3ccccc3C(=O)N2Cc2ccccc2)cc1", "note": "(stereo not given)", "activation": 27.8},
      {"smiles": "O=C(CNCc1cccs1)Nc1cc(S(=O)(=O)N2CCCC2)ccc1Cl", "activation": 10.5},
      {"smiles": "CCC(=O)NC1=C(Cl)C(=O)C(NC(=O)CC)=C(Cl)C1=O", "activation": -13.9},
      {"smiles": "CC(=O)NNC(=O)CN1C(=O)/C(=C/c2ccccc2)SC1=S", "activation": -5.26},
      {"smiles": "O=C(COc1ccccc1Cl)NCCCNC(=O)c1cnccn1", "activation": -27.7},
      {"smiles": "COC(=O)c1ccc2[nH]c3cccc(/C(=C/c4ccccc4)c4ccccc4)c3c2c1", "activation": 4.92},
      {"smiles": "CCc1ccc(NC(=O)CNCc2ccc(OC)c(OC)c2)cc1", "activation": -3.28},
      {"smiles": "O=C(Nc1cc(S(=O)(=O)N2CCOCC2)ccc1Cl)c1cc(=O)c2ccccc2o1", "activation": 2.26},
      {"smiles": "C[C@H](NC(=O)OC(C)(C)C)C(=O)NCC1CCC(C(=O)N[C@@H](Cc2ccccc2)C(=O)O)CC1", "note": "(stereo not given in full)", "activation": -14.8},
      {"smiles": "COc1ccc(N(CCC#N)C(=O)/C(C#N)=C\\c2cccs2)cc1", "activation": -12},
      {"smiles": "CC(C)(C)NC(=O)c1cccc2c1-c1ccccc1C2=O", "activation": 0},
      {"smiles": "O=C(CCC(=O)c1ccc(F)cc1)Nc1cccc(Br)c1", "activation": -0.752},
      {"smiles": "CN(Cc1ccccc1)C(=O)c1cccc(N2C(=O)C3CC=CCC3C2=O)c1", "note": "(stereo not given)", "activation": 1.54},
      {"smiles": "COc1ccc(CCNC(=O)C2CCN(S(=O)(=O)c3ccc(OC)c(OC)c3)CC2)cc1OC", "activation": 0.769}
    ]}
  ]
}
